From patent US20220289795, “EFFICIENT METHOD FOR PREPARING PPR PROTEIN AND USE OF THE SAME” (EditForce, Inc., published 2022) come the findings set out here.

The assay deals with T1, v3.1_PPR13 (Artificial Sequence).
T1 chain: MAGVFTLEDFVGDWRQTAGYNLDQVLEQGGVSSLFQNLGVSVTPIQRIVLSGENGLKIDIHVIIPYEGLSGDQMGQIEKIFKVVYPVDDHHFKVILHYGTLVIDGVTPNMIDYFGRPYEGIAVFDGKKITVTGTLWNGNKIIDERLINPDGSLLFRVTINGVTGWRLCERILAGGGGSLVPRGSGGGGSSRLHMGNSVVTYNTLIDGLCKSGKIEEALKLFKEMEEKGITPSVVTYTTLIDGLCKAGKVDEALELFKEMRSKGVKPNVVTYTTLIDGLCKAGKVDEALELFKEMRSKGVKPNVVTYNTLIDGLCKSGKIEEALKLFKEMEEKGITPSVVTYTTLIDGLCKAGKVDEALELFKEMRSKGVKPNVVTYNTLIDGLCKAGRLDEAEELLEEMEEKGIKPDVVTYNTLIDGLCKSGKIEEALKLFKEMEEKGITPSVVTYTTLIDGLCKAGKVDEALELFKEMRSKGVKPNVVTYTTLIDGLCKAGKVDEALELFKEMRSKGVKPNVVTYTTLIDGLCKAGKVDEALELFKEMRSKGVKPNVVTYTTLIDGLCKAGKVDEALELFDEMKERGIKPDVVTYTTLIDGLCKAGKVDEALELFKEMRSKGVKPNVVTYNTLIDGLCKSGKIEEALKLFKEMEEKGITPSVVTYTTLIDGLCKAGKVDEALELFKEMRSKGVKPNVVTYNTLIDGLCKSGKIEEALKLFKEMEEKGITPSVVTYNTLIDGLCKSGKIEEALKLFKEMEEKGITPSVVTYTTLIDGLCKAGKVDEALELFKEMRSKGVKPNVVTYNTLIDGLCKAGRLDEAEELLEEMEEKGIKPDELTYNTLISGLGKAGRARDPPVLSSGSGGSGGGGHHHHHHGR
Kind of assay: RPB-ELISA. As to conditions: tags: N-terminal luciferase, C-terminal 6xHis; label: 5'-biotin; ssRNA. As to the method:
RNA probes consisting of a designed 30-base sequence containing 18 bases of the target sequence and modified by biotinylation at the 5′ end (RNA_1, RNA_2, RNA_3, RNA_4, and RNA_5, SEQ ID NOS: 61 to 65) were synthesized (Grainer). To a streptavidin-coated plate (Thermo fisher), the 5′-end biotinylated RNA probes were added, reaction was allowed at room temperature for 30 minutes, and the plate was washed with a lysis buffer (20 mM Tris-HCl, pH 7.6, 150 mM NaCl, 5 mM MgCl₂, 0.5% NP-40, 1 mM DTT, 0.1% BSA). For background measurement, wells to which RNA was not added, but 100 μL of the lysis buffer, 1 μL of 100 mM DTT, and 1 μL of 40 unit/4 RNase inhibitor (Takara, 2313A) were added were also prepared. Then, 200 μL of a blocking buffer (20 mM Tris-HCl, pH 7.6, 150 mM NaCl, 5 mM MgCl₂, 0.5% NP-40, 1 mM DTT, 1% BSA) was added, and the plate surface was blocked at room temperature for 30 minutes. Then, 100 μL of E. coli lysate containing luciferase-fused PPR protein having a luminescence level of 1.5×10⁸ LU/μL was added to each well, and the binding reaction was allowed at room temperature for 30 minutes. The well was washed 5 times with 200 μL of a washing buffer (20 mM Tris-HCl, pH 7.6, 150 mM NaCl, 5 mM MgCl₂, 0.5% NP-40, 1 mM DTT). […] The background (luminescence signal value obtained with adding the PPR protein and without adding RNA) was subtracted from the luminescences of the samples to which a solution containing each RNA and PPR protein was added, and the obtained values were used as the binding powers between the PPR protein and RNA.
By using the V3.1 motif, PPR proteins for the same 23 kinds of target sequences were similarly prepared (SEQ ID NOS: 411 to 433 for the nucleotide sequences, and SEQ ID NOS: 434 to 456 for the amino acid sequences), and bindings of all the combinations were analyzed by using RPB-ELISA. The experimental method was the same as that used in Example 3.
Background: In an ELISA, binding on a coated surface is turned into a signal by an enzyme label.
Consider GGUUAGAGAUACAGUGUG, for which the binding signal was 20.6 log2 luminescence.
